Measurements reported in the supplement of paper PMC6555819.

Tests used:
Assay in all cases: PBM binding z-score (relative to random genomic background probes); higher = stronger binding; sequences stand for … in GC…GCGATTGACAGCGTAGAATGAAGG
[1] = system: RARb homodimer (NR concentration 270 nM)
In short: (§1)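 The probes on custom Agilent 4×180K protein-binding microarrays were double-stranded, with 34-nt variable regions bearing direct-repeat seeds, single-nucleotide variants, half-site ablations and random human genomic background sequences. Incubation lasted 1 h with ligand-free nuclear receptor dimers in PBS pH 7.4, 2% milk, 0.02% Triton X-100, 1 mM DTT, 0.2 mg/mL BSA and 0.4 mg/ml salmon testes DNA. Antibodies against each partner (one per run) detected bound dimers, and fluorescence scans were regression-normalized. Binding z-scores take the random background probes as reference.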

[2] = system: RARg:RXRa (NR concentration 270 nM, RXRa partner concentration 90 nM)
In short: as §1

[3] = system: RARg homodimer (NR concentration 270 nM)
In short: as §1

[4] = system: RXRa DBDmut IVT, anti-RXR (DBD mutation: RXRa K156A/R161A, NR concentration 90 nM)
In short: as §1

[5] = system: RXRa homodimer (NR concentration 180 nM)
In short: as §1

[6] = system: THRa:RXRa (NR concentration 90 nM, RXRa partner concentration 90 nM)
In short: as §1

[7] = system: THRa homodimer (NR concentration 90 nM)
In short: as §1

[8] = system: VDR homodimer (NR concentration 270 nM)
In short: as §1

Sequence | PBM binding z-score [1] | PBM binding z-score [2] | PBM binding z-score [3] | PBM binding z-score [4] | PBM binding z-score [5] | PBM binding z-score [6] | PBM binding z-score [7] | PBM binding z-score [8]
TAGCCTAGGTCATGGGCCAGTAAACCACGCGAAC | 2.99 | 4.38 | 5.19 | 0.473 | 3.77 | 3.25 | 1.12 | 0.514
TCATATAGGTAATCCAGGTGAAAGTCGGCATCTA | 0.511 | 0.501 | 0.455 | 1.5 | 0.995 | 2.41 | 1.35 | 0.168
CAAACTAGATCAAGGTCAAAGTCGGTTTGTGCCA | 3.72 | 3.89 | 3.29 | 2.46 | 4.18 | 3.88 | 2.96 | 3.73
TTACCAATGTGAGCTGAGGTCGTTGATCCAACTC | 0.861 | 0.247 | -0.299 | 0.122 | 0.752 | 3.25 | 1.54 | 2.7
CAAACAGGGTCAGCTAGGCCAGAGTAGGGACGGC | 3.2 | 4.72 | 4.56 | 1.83 | 4.56 | 2.94 | 0.733 | 1.44
GGAAGGAGGGCAAGTTGATAGCAGAGTTTGATGG | 2.04 | 1.51 | 1.88 | 0.971 | 0.655 | 1.08 | 1.12 | 2
TCTTGTAGATCAAGCAGGTTAAAAAAGCCTGAGT | 0.112 | 0.141 | -0.124 | 0.493 | 0.566 | 0.589 | -0.577 | 0.272
TCTAGCAGTCCAGAGGGTCACTCAAGAGGTACGG | 2.78 | 2.4 | 1.91 | 0.0371 | 2.54 | 1.79 | 0.000359 | 0.904
TATACAGGGTCAAAGGCCAGAGTCCGAATGTCGA | 3.69 | 5.63 | 4.75 | 2.69 | 6.54 | 3.62 | 0.963 | 2.67
CAAACTAGGTAACCGGAAGGTCAAAGTCCGCATG | 4.17 | 4.35 | 3.57 | 0.531 | 3.79 | 3.26 | 1.44 | 2.22
GCGACTGCGGCATCAGCAGGTTACCATAACTTAA | 0.0981 | -0.378 | -0.604 | -0.332 | 0.0443 | 0.0329 | 0.0125 | -0.566
ATCTCTAGGTACAGATAGTTCAGTGAATGCAAAT | 0.913 | 0.74 | 0.847 | 1.17 | 0.198 | 0.432 | 0.0409 | 1.65
CCGACTGGCGCAAAGGTTACCATACTCAGTACGA | 1.81 | 1.62 | 0.821 | 0.55 | 2.11 | 1.35 | -0.0334 | -0.00484
TCGAGTTGGTCAAAGGTCACACACTCGAAATGCG | 4.92 | 6.93 | 5.89 | 2.1 | 8.01 | 3.94 | 1.19 | 2.78
GTACCAAGGTGAATAGGTGGTTGATGAGTAGGCG | 0.863 | 0.652 | 0.628 | -0.536 | 0.63 | 1.3 | 0.799 | -0.0991
TAGCCTAGGTAATTGGGCCAGTATAGTACGCATC | -0.403 | -0.17 | -0.133 | -1.07 | -0.301 | -0.106 | -0.68 | -0.642
TCTAGCAGGCCAGAAGGTCACTCAAGAGGTACGG | 3.87 | 3.95 | 3.46 | 0.459 | 3.15 | 2.28 | 0.225 | 1
TCTTGTAGATAAACAGGAGGTTAAGAAAGATCGA | 0.563 | 0.413 | 0.451 | 0.64 | 0.929 | 0.693 | -0.428 | -0.0637
CAAACTAGGTCAAAGGTGAAAGTCGAGCCAACCA | 3.44 | 6.43 | 4.84 | 2.14 | 7.81 | 3.65 | 1.03 | 1.05

Sequence | PBM binding z-score [1] | PBM binding z-score [2] | PBM binding z-score [3] | PBM binding z-score [4] | PBM binding z-score [5] | PBM binding z-score [6] | PBM binding z-score [7] | PBM binding z-score [8]
ATCTCTAGGTAACCAAGTTCATTGAATGCCGAAC | 2.07 | 1.42 | 1.35 | 2.39 | 1.29 | 2.2 | 1.25 | 5.53
TCTCGGACGACACGAAGGTCAGAGCTTTCCAGAG | 3.12 | 2.49 | 2.65 | 0.495 | 2 | 1.53 | 0.0855 | 0.189
TCTTGTAGATCAAAGTTTAAGAAAGCCGAAGCCT | 0.469 | 0.16 | 0.307 | 1.22 | 0.561 | 0.0453 | -0.571 | -0.214
CGTCCAAGGTCAGAGAGCTCAGTGAATGCCGAGT | 3.53 | 4.54 | 5.24 | 2.67 | 3.25 | 3.14 | 1.42 | 1.5
TAGCCTAGGTCATTCTGGGGCCAGTATAGAAAGC | 2.94 | 4.85 | 3.81 | 1.87 | 2.52 | 3.62 | 0.956 | 1.11
ACTCGGAGGACAAAGGTCAGAGCTACGCCAGTGA | 4.27 | 5.92 | 5.23 | 1.08 | 5.45 | 3.35 | 0.581 | 1.03
AATACAGGGTCATCGTAGGCCAGAGTACGCACAG | 3.55 | 5.49 | 5.05 | 3.55 | 6.83 | 4.6 | 1.54 | 3.35
AGTCAAGGTTCACTAGGTAACGTAAGATTCAGCT | 1.85 | 2.74 | 2.72 | 3.92 | 2.57 | 1.8 | 0.553 | 3.78
GGAACGAGGGCATTCGACTTGATAGCATGGCGAT | 0.502 | 1.11 | 1.52 | 3.17 | 0.731 | 0.81 | -0.453 | 2.32
CCTCGGAGGACAACAGGAAGTCAGAGCTGCCAGA | 0.0796 | 0.396 | 1.06 | 0.139 | -0.479 | 0.205 | -0.14 | -0.542
GCTTCTAGGTCAACTGATGGTCAGCTAAAGCTCG | 3.97 | 5.38 | 5.89 | 1.54 | 3.56 | 3.5 | 1.79 | 0.255
ATCTCTAGGTAATCAAGTTCAGTGAATGCCGAAC | 1.24 | 0.838 | 0.72 | 0.825 | 0.439 | 1.26 | 0.487 | 2.59
TCTATTAGTTGCAGGGCAACCGACGAGTCCGTTT | 0.506 | 0.104 | 0.0745 | 1.28 | 0.296 | 0.323 | 0.293 | 1.45
GATACAGGGTCAAGGCCATAGTACGCGTATTGAT | 3.69 | 5.34 | 5.15 | 2.44 | 5.52 | 3.54 | 1.52 | 2.22
TCATATAGGTAAACAGGTGAAACTCCGTAAGTTA | 0.92 | 0.806 | 0.575 | 1.37 | 1.47 | 0.984 | 0.268 | 0.307
ACTTACGGGTCAACGAGGTTAGAGCACGCGTATA | 3.62 | 5.52 | 5.15 | 2.34 | 5.87 | 3.7 | 0.878 | 2.6
ACTAGCAGGCCAAGTTTGGGTCCCTCAAACAAAG | -0.155 | -0.211 | -0.235 | -0.528 | -0.565 | 0.0407 | -0.344 | -0.397
AGTCAAAGCTCACTAGGTAACGTAAGATTCAGCT | -0.396 | -0.184 | -0.065 | -0.217 | 0.00455 | 0.131 | -0.137 | -0.474
CGAACTAGGTCATTTACAGGACAGTGAATAGTAA | 2.66 | 4.82 | 4.09 | 2.58 | 2.38 | 2.89 | 0.896 | 1.75

Sequence | PBM binding z-score [1] | PBM binding z-score [2] | PBM binding z-score [3] | PBM binding z-score [4] | PBM binding z-score [5] | PBM binding z-score [6] | PBM binding z-score [7] | PBM binding z-score [8]
CCGACTGGAGCAAGGTTACCATAACGCACAGCCA | 1.15 | 0.461 | 0.534 | 0.587 | 0.971 | 1.16 | 0.379 | 0.142
ACTAGCTGGTCAGCTGAGGTCACACACAATTCGG | 4.27 | 4.27 | 4.18 | 0.848 | 4.03 | 5.12 | 4.71 | 3.25
AGTCAAAGTTCATCTAGGTAAGGTAAGATATGCT | 4.03 | 5.32 | 5.79 | 4.64 | 4.38 | 3.19 | 0.886 | 4.84
ACTATTAGTTGACTTAGGGCAGCCGATACGACGC | 0.54 | 0.527 | 0.729 | 0.712 | 0.378 | 0.635 | 0.246 | 0.0585
TCGAGTAGGTTAGGGGCATTCGGAATGGCGTCGA | 0.742 | 0.5 | -0.0301 | 0.0579 | 0.52 | 0.777 | 0.132 | 0.956
TCTAGCAGGCCAGAGGATCACTCAAGAGGTACGG | -0.66 | -0.277 | -0.18 | -0.0121 | 0.0922 | -0.78 | -0.974 | -0.819
CCTAGCAGGCCAATCTGGGTCAATCAAGGCTTGA | 1.85 | 0.779 | 1.13 | 0.108 | 0.518 | 3.67 | -0.0726 | -0.0739
CCTTACGGGTCACTAACAGGTTATAGCATTTGGA | 3.17 | 5.31 | 4.12 | 2.03 | 4.25 | 2.98 | 0.367 | 1.29
CAGCCTAGGTCGGGGCCAGTATAGGAGGAACGTT | 0.941 | 0.359 | 0.842 | -0.52 | -0.0745 | 0.171 | -0.524 | -0.348
GCTTGTAGATCAAGGTTTAGAAAGACTAAGCTAA | -0.764 | -0.251 | -0.299 | -0.0471 | -0.469 | -0.36 | -0.736 | -0.186
CGAACTAGGTCATAACAGGACAGTGAAGGATGAT | 2.36 | 3.28 | 3.91 | 1.66 | 2.37 | 4.04 | 0.443 | 0.892
AGAATGAGGTAACCAAAGATCAGGGAAACGCTTG | -0.385 | 0.568 | 0.561 | -0.346 | 0.827 | 2.05 | 0.539 | -0.262
CGTCCAAGGTCAGAGAGGTAAGTGAATGCCGAGT | 3.27 | 4.7 | 5.39 | 2.67 | 3.85 | 3.5 | 1.8 | 1.71
TGTCAAAGTTCAAAGGTAACGTAGGTATCCACAC | 4.01 | 6.19 | 6.01 | 4.14 | 7.19 | 3.05 | -0.392 | 3.97
TCAGACAGGTGAAGGTAACACAGGTACGCAGTCG | 1.34 | 0.896 | 1 | 1.56 | 1.54 | 1.36 | 0.868 | 0.48
TCGAGTGGGTTAGGGGCATTCAGAATGGCGTCGA | 1.21 | 0.178 | -0.204 | 0.231 | 0.603 | 1.23 | 0.84 | 1.54
TCTTGTAGATCAAAGGTTAAGAGAGCCGAAGCCT | 1.45 | 1.84 | 0.766 | 0.28 | 3.32 | 1.18 | -0.582 | -0.415
ACAGACCGGTGAGTGAAGGTAACTCAGCTGGACG | -0.506 | -0.114 | -0.11 | -0.55 | -0.109 | 0.21 | -0.915 | -0.72
TCTAGCAGGCCAGCGGGTCACTCAAGAGGTACGG | 2.01 | 2.14 | 1.56 | 0.000361 | 1.77 | 1.42 | -0.34 | -0.133
